Source: PubChem BioAssay (Tox21)
“And” between values parts separate entries of the source, which are not always exact repeats. Equal values may be shown once. Inconclusive results are not listed. Entries that show only a call come without a potency. A number with no mark means an inactive call. The source made the active and inactive calls. Calls follow the shape of the dose curve; as a rule, active = well fitted curve in the direction sought with a large enough effect in the repeat runs; inconclusive = weak or mixed curves; inactive = no such curve, though single readings can be large; an effect the other way counts as inactive or inconclusive.

Tests used:
[1] = target: Cytochrome P450 2C19 (Homo sapiens) (UniProt P33261); assay: Cytochrome P450 Family 2 Subfamily C Member 19 (CYP2C19) small molecule antagonists: luciferase reporter qHTS assay (AID 1671197); details: P450-Glo CYP2C19 enzyme, luciferin luminescence, 1 h; series mostly up to 115 µM; also: nearly all actives have a fitted effect of over 65% in size
Summary of the method: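 CYP2C19 P450-Glo, 1536-well qHTS. Cpd + enzyme/proluciferin substrate 10 min RT; + NADPH regen, 37C 1 h; stop with luciferin detection reagent, 20 min RT, luminescence (RLU). Pos ctrl ketoconazole.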

[2] = target: Voltage-gated inwardly rectifying potassium channel KCNH2 (Homo sapiens) (UniProt Q12809); assay: Human Ether-a-go-go-Related Gene (hERG) channel small molecule antagonists: fluorescence cell-based qHTS assay (AID 1671200); details: hERG-U2OS cells, FluxOR thallium flux fluorescence; series mostly up to 76.8 µM; also: nearly all actives have a fitted effect of over 50% in size;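 as to activity change, negative = inhibition: hERG-expressing U2OS cells given a thallium stimulus after FluxOR II dye loading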
Summary of the method: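 Thallium served as the potassium surrogate; its influx into dye-loaded U2OS cells carrying the channel was measured by fluorescence over 2 min.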

[3] = target: Cytochrome P450 3A4 (Homo sapiens) (UniProt P08684); assay: Cytochrome P450 Family 3 Subfamily A Member 4 (CYP3A4) small molecule antagonists: luciferase reporter qHTS assay (AID 1671201); details: P450-Glo CYP3A4 enzyme, luciferin luminescence, 1 h; series mostly up to 115 µM; also: nearly all actives have a fitted effect of over 50% in size
Summary of the method: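 Relative luminescence units after 20 min with luciferin detection reagent served as read-out. Beforehand, CYP3A4 turned over a proluciferin substrate for 1 h at room temperature with NADPH regeneration, following 10 min compound preincubation.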

[4] = target: Cytochrome P450 1A2 (Homo sapiens) (UniProt P05177); assay: Cytochrome P450 Family 1 Subfamily A Member 2 (CYP1A2) small molecule antagonists: luciferase reporter qHTS assay (AID 1671199); details: P450-Glo CYP1A2 enzyme, luciferin luminescence, 1 h; series mostly up to 115 µM; also: nearly all actives have a fitted effect of over 50% in size
Summary of the method: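 Human CYP1A2 activity measured with a P450-Glo proluciferin substrate; compounds in DMSO preincubated 10 min at room temperature with enzyme-substrate mix, then NADPH regeneration system added for 1 h. Luciferin detection reagent, 20 min, luminescence read.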

[5] = target: Cytochrome P450 2C9 (Homo sapiens) (UniProt P11712); assay: Cytochrome P450 Family 2 Subfamily C Member 9 (CYP2C9) small molecule antagonists: luciferase reporter qHTS assay (AID 1671198); details: P450-Glo CYP2C9 enzyme assay, luciferin luminescence; series mostly up to 115 µM; also: nearly all actives have a fitted effect of over 50% in size
Summary of the method: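 P450-Glo proluciferin substrate with CYP2C9 enzyme; 10 min RT preincubation, then NADPH regeneration 1 h at 37C; luciferin detection reagent 20 min RT, luminescence in relative luminescence units.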
Potency is read from the fitted curve at half-maximal effect.

Voltage-gated inwardly rectifying potassium channel KCNH2 (Homo sapiens), sequence (Q12809 whole entry, looked up): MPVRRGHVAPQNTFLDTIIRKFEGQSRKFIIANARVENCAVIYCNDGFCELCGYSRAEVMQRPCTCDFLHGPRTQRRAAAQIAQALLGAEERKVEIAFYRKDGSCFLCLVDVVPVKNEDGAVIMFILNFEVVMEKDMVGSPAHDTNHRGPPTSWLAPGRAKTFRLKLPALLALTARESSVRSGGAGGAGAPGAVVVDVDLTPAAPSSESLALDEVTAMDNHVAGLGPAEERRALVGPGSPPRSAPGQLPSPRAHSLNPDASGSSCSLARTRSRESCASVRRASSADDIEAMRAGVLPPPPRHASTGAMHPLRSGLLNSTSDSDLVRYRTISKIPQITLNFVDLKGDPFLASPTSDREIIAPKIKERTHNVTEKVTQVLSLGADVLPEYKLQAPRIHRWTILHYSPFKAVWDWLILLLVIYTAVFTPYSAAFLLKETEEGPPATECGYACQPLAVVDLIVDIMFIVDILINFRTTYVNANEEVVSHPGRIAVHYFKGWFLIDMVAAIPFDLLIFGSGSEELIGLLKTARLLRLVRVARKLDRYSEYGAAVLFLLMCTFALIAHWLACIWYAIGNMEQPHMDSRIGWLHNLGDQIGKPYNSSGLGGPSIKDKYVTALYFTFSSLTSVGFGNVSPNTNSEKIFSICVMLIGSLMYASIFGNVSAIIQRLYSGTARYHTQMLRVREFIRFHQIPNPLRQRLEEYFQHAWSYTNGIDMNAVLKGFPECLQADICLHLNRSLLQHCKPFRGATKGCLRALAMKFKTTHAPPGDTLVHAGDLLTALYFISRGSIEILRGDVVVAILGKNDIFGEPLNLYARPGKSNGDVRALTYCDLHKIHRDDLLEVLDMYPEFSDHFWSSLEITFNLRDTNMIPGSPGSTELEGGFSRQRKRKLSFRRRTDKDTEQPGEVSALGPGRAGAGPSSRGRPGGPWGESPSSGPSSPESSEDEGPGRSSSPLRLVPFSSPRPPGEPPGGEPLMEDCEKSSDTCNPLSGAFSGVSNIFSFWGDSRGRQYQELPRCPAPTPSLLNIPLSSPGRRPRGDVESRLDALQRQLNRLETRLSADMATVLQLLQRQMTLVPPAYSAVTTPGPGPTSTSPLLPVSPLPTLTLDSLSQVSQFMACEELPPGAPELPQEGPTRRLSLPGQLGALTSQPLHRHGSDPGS
Cytochrome P450 1A2 (Homo sapiens), sequence (P05177 whole entry, looked up): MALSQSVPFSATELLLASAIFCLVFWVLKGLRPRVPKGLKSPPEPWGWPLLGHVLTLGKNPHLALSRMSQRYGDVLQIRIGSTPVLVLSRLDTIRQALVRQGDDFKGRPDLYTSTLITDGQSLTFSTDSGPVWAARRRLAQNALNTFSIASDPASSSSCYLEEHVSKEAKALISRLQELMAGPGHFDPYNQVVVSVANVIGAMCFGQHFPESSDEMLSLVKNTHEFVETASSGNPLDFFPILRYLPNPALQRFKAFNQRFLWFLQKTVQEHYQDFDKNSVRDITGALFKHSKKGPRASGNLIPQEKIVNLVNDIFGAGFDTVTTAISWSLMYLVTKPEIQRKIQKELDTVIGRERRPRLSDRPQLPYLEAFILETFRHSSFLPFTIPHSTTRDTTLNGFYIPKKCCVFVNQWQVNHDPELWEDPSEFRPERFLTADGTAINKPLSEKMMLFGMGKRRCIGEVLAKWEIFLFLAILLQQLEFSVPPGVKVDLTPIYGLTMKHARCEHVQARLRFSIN
Cytochrome P450 2C19 (Homo sapiens), sequence (P33261 whole entry, looked up): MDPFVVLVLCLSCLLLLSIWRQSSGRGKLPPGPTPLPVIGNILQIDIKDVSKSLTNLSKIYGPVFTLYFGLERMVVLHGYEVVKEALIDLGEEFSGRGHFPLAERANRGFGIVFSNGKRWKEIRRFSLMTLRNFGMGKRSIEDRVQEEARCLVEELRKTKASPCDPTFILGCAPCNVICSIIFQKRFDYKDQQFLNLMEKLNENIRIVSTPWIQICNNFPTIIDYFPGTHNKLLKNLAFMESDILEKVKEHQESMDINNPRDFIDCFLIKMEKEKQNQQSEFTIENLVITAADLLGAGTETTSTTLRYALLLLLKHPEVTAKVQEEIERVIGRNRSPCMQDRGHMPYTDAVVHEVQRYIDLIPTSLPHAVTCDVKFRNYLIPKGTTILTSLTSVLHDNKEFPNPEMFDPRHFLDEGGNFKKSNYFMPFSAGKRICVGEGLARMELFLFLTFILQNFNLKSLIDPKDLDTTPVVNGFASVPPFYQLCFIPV
Cytochrome P450 2C9 (Homo sapiens), sequence (P11712 whole entry, looked up): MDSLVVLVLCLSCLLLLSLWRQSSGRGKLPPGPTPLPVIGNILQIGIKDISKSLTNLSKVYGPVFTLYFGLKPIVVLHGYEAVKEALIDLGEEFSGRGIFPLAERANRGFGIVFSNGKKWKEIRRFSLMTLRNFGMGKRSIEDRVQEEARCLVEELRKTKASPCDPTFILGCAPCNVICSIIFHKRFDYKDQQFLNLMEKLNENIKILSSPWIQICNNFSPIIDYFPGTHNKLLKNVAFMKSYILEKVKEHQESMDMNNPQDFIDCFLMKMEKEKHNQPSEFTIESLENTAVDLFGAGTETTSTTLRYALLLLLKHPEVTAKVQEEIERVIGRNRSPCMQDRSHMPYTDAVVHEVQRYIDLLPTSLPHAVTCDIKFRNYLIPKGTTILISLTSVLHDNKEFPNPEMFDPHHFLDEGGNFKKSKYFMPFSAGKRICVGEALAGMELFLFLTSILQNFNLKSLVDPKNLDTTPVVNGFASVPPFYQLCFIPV
Cytochrome P450 3A4 (Homo sapiens), sequence (P08684 whole entry, looked up): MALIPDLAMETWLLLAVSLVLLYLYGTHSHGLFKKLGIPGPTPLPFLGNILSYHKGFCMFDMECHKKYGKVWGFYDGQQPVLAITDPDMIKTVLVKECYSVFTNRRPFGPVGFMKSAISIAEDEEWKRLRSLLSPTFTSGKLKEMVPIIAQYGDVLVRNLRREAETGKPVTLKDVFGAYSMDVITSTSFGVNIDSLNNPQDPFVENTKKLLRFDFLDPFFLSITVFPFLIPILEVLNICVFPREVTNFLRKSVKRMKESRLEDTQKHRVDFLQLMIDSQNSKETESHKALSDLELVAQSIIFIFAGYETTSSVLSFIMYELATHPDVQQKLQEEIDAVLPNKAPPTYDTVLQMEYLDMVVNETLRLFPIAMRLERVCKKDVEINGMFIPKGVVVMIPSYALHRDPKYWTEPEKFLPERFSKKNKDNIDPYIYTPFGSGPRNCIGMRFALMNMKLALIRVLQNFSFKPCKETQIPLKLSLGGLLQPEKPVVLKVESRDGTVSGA

CCCCCCCCCCCCC(=O)O
Potency [1]: 71.3 µM (active) | Potency [2]: inactive | Potency [3]: inactive

CC[C@@H]1C[C@H](N(Cc2cc(C(F)(F)F)cc(C(F)(F)F)c2)C(C)=O)c2cc(C(F)(F)F)ccc2N1C(=O)OC(C)C
Potency [1]: inactive | Potency [2]: inactive | Potency [3]: 0.894 µM (active)

CC(C)(C)c1ccc(S)cc1
Potency [1]: 50.2 µM (active) | Potency [2]: inactive | Potency [3]: inactive

CC(CN)CCCN (stereo unspecified)
Potency [1]: inactive | Potency [4]: inactive | Potency [3]: 6.33 µM (active)

C=CCCCCCC
Potency [5]: inactive | Potency [4]: inactive | Potency [2]: inactive | Potency [3]: inactive

FC(F)(F)C(F)(F)C(F)(F)C(F)(F)C(F)(F)C(F)(F)CCI
Potency [1]: inactive | Potency [4]: inactive | Potency [2]: inactive | Potency [3]: inactive

O=C(O)Cn1c(C(=O)Nc2nc(-c3ccccc3Cl)cs2)cc2ccccc21
Potency [1]: inactive | Potency [4]: inactive | Potency [3]: inactive

CC1=CCC(C(C)C)C=C1 (stereo unspecified)
Potency [1]: 79.6 µM (active) | Potency [2]: inactive | Potency [3]: 25.2 µM (active)

CC1CCc2cc(F)cc3c(=O)c(C(=O)O)cn1c23 (stereo unspecified)
Potency [5]: inactive | Potency [4]: inactive | Potency [2]: inactive

O=C(C(=O)c1ccc(Br)cc1)c1ccc(Br)cc1
Potency [1]: 0.352 µM (active) | activity change, negative = inhibition [2]: -1.71% [at 15.8 µM] | activity change, negative = inhibition [3]: 4.73% [at 23.6 µM]

CCN(CC)C(C)CN1c2ccccc2Sc2ccccc21 (stereo unspecified)
Potency [1]: 34.7 µM (active) | Potency [4]: 7.76 µM (active) | Potency [3]: inactive

Oc1ccc(C(O)CNCCCCCCNCC(O)c2ccc(O)c(O)c2)cc1O (stereo unspecified)
Potency [1]: inactive | Potency [2]: inactive | Potency [3]: inactive

Cc1cc(NC(=O)C(=O)O)cc(C)c1Oc1ccc(O)c2c1CCC2
Potency [1]: 25.2 µM (active) | Potency [3]: inactive

Cn1sccc1=O
Potency [5]: 31.7 µM (active) and 35.6 µM (active) | Potency [4]: 35.6 µM (active) and 31.7 µM (active) | Potency [2]: inactive | Potency [3]: inactive

C1CCC2OC2C1 (stereo unspecified)
Potency [1]: inactive | Potency [2]: inactive | Potency [3]: inactive

ClC(Cl)(Cl)c1ccc(C(Cl)(Cl)Cl)cc1
Potency [5]: 39.5 µM (active) | Potency [4]: 4.98 µM (active) | Potency [2]: 6.85 µM (active) | Potency [3]: inactive
